Inconclusive results are not listed. A call without a number means that no potency is given here. Unmarked numbers belong to inactive results. Calls of active or inactive are those of the source. Unless noted, the call rests on the fitted dose curve; in most records, active means well fitted inhibition curve with a large enough effect; inconclusive means small, poorly fitted or top-dose-only effect; inactive means flat fitted curve, though single readings scatter.
Assays:
[1] = biological target: Glucocorticoid receptor (Homo sapiens) (UniProt P04150); assay: qHTS assay for small molecule agonists of glucocorticoid receptor signaling (AID 588532; active means well fitted curve in the direction sought with a large enough effect in the signal ratio, with a control signal flat; the % refers to the signal ratio); settings: HeLa MMTV-bla, beta-lactamase ratio, agonist, 18 h; active compounds read high; percent of dexamethasone control, DMSO zero
Chain of Glucocorticoid receptor (Homo sapiens) (P04150 whole entry, looked up): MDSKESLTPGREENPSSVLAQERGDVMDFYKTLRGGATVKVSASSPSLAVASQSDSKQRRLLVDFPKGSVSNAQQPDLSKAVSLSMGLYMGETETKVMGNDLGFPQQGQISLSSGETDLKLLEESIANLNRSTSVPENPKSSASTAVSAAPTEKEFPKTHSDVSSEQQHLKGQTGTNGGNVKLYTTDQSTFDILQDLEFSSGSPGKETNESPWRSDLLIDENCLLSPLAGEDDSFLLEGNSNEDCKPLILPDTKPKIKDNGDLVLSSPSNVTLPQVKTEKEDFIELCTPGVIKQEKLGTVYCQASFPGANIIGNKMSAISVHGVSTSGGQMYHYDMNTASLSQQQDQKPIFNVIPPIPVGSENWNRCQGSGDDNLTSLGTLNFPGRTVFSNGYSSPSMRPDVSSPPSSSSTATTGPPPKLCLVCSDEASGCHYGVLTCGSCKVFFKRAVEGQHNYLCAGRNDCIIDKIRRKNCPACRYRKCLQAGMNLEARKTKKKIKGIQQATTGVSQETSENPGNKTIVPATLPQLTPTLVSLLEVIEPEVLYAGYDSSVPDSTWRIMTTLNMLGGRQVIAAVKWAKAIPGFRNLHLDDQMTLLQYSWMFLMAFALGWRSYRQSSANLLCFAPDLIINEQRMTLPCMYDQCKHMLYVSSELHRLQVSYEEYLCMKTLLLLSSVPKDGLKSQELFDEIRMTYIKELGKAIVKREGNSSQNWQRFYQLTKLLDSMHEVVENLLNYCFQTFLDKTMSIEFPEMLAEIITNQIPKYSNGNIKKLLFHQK
In short: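 Agonist-mode qHTS: GRE-driven beta-lactamase in HeLa cells exposed 18 h to titrated compounds (up to 92 uM), then CCF4 ratio read after 2 h at RT; Hill-fitted EC50, efficacy relative to 0.1 uM dexamethasone.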

[2] = biological target: Glucocorticoid receptor (Homo sapiens) (UniProt P04150); assay: qHTS assay for small molecule antagonists of glucocorticoid receptor signaling (AID 588533; active means well fitted inhibition curve with a large enough effect in the signal ratio, with a control signal flat, not every such curve was filed as active; the % refers to the signal ratio;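 further: cells stimulated with 2 nM dexamethasone as agonist; potency means the concentration at half of the fitted maximal effect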); settings: HeLa MMTV-bla, GRE beta-lactamase ratio, antagonist mode, 18 h; series mostly up to 76.8 µM
In short: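 Antagonist-mode qHTS: compound titrations added to GRE-bla HeLa cells, then dexamethasone 2 nM final; 18 h, 37 C. CCF4 FRET fluorescence normalized to dexamethasone and DMSO; IC50 from Hill fit.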

[3] = biological target: Peroxisome proliferator-activated receptor gamma (Homo sapiens) (UniProt P37231); assay: qHTS assay for small molecule antagonists of peroxisome proliferator-activated receptor gamma signaling (AID 588537; active means well fitted inhibition curve with a large enough effect in the signal ratio, with a control signal flat, not every such curve was filed as active; the % refers to the signal ratio; further: potency means the concentration at half of the fitted maximal effect); settings: HEK293 PPARg-UAS-bla, beta-lactamase ratio, antagonist mode; series mostly up to 76.8 µM
Chain of Peroxisome proliferator-activated receptor gamma (Homo sapiens) (P37231 whole entry, looked up): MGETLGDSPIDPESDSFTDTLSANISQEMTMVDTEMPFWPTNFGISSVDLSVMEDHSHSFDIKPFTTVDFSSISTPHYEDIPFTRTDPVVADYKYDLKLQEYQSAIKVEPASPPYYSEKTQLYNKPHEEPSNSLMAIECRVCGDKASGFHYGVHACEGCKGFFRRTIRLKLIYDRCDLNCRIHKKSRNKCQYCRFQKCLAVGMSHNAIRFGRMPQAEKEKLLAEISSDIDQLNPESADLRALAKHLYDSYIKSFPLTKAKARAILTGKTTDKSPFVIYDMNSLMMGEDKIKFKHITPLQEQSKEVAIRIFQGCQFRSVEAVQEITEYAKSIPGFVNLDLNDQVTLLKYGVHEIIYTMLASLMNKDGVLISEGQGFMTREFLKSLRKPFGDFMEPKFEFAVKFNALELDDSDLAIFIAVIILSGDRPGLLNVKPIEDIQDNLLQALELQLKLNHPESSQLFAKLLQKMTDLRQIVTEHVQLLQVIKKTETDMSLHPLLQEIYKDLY
In short: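 Antagonist mode, beta-lactamase reporter in HEK293; charcoal/dextran FBS 1%; 3000 cells/well, 37 C 6-6.5 h; cpd titration + rosiglitazone 50 nM final, 16 h 37 C; CCF4, 2 h RT; 460/530 nm; Hill fit → IC50, efficacy.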

[4] = biological target: Vitamin D3 receptor (Homo sapiens) (UniProt P11473); assay: qHTS assay for small molecule antagonists of vitamin D receptor signaling (AID 588541; calls by dose curve;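 further: receptor activated by calcitriol during compound treatment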); settings: HEK293T VDR-UAS-bla, beta-lactamase ratio, antagonist mode; series mostly up to 76.7 µM
Chain of Vitamin D3 receptor (Homo sapiens) (P11473 whole entry, looked up): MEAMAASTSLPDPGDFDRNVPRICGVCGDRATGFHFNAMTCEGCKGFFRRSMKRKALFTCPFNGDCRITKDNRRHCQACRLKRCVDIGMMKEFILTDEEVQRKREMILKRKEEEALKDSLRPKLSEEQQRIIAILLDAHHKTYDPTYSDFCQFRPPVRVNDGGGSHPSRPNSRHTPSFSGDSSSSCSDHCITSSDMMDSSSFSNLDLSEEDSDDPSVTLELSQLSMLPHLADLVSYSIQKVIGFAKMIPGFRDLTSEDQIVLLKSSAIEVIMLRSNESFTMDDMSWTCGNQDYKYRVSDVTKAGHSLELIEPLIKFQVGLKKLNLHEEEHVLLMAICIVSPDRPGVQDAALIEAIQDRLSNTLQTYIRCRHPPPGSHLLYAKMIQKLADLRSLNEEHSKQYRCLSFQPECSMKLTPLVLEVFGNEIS
In short: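 Antagonist-mode beta-lactamase reporter assay: HEK293T VDR-UAS-bla cells were exposed to titrated compound alongside 1-alpha,25-dihydroxyvitamin D3 at 3 nM final for 16 h. Values were normalized to the 50 nM agonist control and DMSO basal, with IC50 and efficacy from Hill equation fits.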

[5] = biological target: Vitamin D3 receptor (Homo sapiens) (UniProt P11473); assay: qHTS assay for small molecule agonists of vitamin D receptor signaling (AID 588543; calls by dose curve); settings: HEK293T VDR-UAS-bla, beta-lactamase ratio, 16 h; series mostly up to 76.8 µM
In short: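 β-lactamase reporter, VDR-UAS-bla HEK293T, agonist mode. Cells plated 5 h at 37 °C, compound titration 16 h at 37 °C, CCF4 dye 2 h RT, ratio 460/530 nm. Hill fit → EC50, efficacy vs 50 nM 1α,25-(OH)2D3.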

[6] = biological target: Ubiquitin carboxyl-terminal hydrolase 1 (Homo sapiens) (UniProt O94782); assay: Inhibitors of USP1/UAF1: Pilot qHTS (AID 504865); settings: purified USP1/UAF1, Ub-rhodamine cleavage fluorescence; series mostly up to 114 µM; further: nearly all actives have a fitted effect of over 35% in size; further: potency means the concentration at half of the fitted maximal effect
Chain of Ubiquitin carboxyl-terminal hydrolase 1 (Homo sapiens) (O94782 whole entry, looked up): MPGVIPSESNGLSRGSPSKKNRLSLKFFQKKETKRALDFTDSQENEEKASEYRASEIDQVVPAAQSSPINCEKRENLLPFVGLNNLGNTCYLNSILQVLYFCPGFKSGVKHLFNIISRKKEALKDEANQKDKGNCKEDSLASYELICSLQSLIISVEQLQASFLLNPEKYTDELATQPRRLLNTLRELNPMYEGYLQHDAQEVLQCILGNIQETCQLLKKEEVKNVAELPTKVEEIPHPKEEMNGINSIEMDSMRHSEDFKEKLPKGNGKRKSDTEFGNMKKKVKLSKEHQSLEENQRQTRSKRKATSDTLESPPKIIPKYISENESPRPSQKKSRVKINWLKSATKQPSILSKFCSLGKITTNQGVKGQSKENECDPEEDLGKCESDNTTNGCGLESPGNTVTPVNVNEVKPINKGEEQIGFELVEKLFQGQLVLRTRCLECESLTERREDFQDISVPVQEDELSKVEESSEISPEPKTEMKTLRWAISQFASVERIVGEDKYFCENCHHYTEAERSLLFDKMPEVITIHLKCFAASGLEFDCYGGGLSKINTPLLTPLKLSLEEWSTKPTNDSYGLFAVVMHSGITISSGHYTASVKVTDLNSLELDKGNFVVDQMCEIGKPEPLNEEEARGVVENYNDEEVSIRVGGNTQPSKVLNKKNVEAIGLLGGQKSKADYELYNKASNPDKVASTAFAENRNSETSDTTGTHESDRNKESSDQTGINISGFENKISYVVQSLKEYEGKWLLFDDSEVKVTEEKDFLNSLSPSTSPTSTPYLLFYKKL
In short: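 1nM USP1/UAF1 + cpd, 15 min RT; start w/ Ub-Rho 150nM final; kinetic FL 480/540 nm, 6 reads q60 s. Buffer 50mM HEPES pH 7.8, 0.5mM EDTA, 1mM TCEP, 0.01% Tween-20, 0.1 mg/ml BSA.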

[7] = biological target: Androgen receptor (Homo sapiens) (UniProt P10275); assay: qHTS assay for small molecule antagonists of androgen receptor signaling (AID 588516; active means well fitted curve in the direction sought with a large enough effect in the signal ratio, with a control signal flat, not every such curve was filed as active; the % refers to the signal ratio); settings: AR-UAS-bla HEK293, beta-lactamase ratio, antagonist mode, 16 h; series mostly up to 76.8 µM
Chain of Androgen receptor (Homo sapiens) (P10275 whole entry, looked up): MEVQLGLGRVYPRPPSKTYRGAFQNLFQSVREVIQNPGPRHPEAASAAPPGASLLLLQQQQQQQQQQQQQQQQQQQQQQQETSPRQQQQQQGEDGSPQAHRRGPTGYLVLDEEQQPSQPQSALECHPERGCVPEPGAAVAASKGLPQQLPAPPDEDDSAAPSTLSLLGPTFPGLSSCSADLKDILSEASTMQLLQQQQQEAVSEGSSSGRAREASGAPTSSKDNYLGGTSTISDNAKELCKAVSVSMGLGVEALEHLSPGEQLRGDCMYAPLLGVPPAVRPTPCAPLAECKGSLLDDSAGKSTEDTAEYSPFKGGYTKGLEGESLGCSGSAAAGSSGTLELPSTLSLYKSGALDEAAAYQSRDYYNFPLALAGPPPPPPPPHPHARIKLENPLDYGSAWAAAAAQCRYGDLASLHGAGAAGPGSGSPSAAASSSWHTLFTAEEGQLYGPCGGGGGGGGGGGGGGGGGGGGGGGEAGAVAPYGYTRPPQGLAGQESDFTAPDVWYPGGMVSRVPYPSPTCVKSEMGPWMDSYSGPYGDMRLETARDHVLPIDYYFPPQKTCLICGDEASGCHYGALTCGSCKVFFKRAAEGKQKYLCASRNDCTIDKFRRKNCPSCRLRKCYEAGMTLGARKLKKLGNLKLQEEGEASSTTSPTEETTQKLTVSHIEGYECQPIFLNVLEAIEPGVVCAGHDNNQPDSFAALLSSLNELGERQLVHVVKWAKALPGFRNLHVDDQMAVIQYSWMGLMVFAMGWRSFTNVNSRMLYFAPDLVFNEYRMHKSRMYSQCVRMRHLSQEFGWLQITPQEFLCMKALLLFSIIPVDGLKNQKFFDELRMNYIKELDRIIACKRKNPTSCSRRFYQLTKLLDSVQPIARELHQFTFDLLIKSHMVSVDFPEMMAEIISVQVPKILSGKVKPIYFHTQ
In short: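 HEK293 AR-UAS-bla cells, 10% dialyzed FBS medium; cpd titration + R1881 10 nM final, 16 h 37 C; CCF4 2 h RT; FRET ratio; IC50/efficacy via Hill fit.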

Q: With Oc1ccc(O)cc1 as the compound, how does the activation [1] read?
A: -0.636%

Q: With C[C@]12CC[C@@H]3c4ccc(O)cc4CC[C@H]3[C@@H]1CC[C@@H]2O as the compound, how does the activation [1] read?
A: -6.54%

Q: What about the Potency [2] of the same compound?
A: 7.08 µM (active)

Q: What about the Potency [3] of the same compound?
A: 39.8 µM (active)

Q: And the Potency [4]?
A: inactive

Q: And the outcome [5]?
A: inactive

Q: How did the Potency [6] turn out when C[C@@H](CN(C)C)CN1c2ccccc2Sc2ccccc21 was run?
A: inactive

Q: How did the Potency [6] turn out when CCOc1ccc2nc3cc(N)ccc3c(N)c2c1 was run?
A: 50.1 µM (active)

Q: How did the Potency [6] turn out when CCCCC(CC)CN=C(N)NC(N)=NCCCCCCN=C(N)NC(N)=NCC(CC)CCCC (stereo not drawn) was run?
A: 22.4 µM (active)

Q: How did the Potency [6] turn out when CC(=O)c1ccc2c(c1)N(CCCN1CCC(CCO)CC1)c1ccccc1S2 was run?
A: inactive

Q: How did the Potency [6] turn out when O=C(Nc1ccc(Cl)c(Cl)c1)C1CC1 was run?
A: inactive

Q: Cc1ncc(CSSCc2cnc(C)c(O)c2CO)c(CO)c1O was tested. Which Potency [6] did it give?
A: inactive

Q: Which Potency [6] does the source give for CCn1cc(C(=O)O)c(=O)c2cnc(N3CCCC3)nc21 here?
A: inactive

Q: Which Potency [6] does the source give for NC(CS)C(=O)O (stereo not drawn) here?
A: inactive

Q: How did the Potency [6] turn out when COc1cc(C(=S)N2CCOCC2)cc(OC)c1OC was run?
A: inactive

Q: Which Potency [6] does the source give for Cc1ccnc(NS(=O)(=O)c2ccc(N)cc2)n1 here?
A: inactive

Q: For CCCCC1=NC2(CCCC2)C(=O)N1Cc1ccc(-c2ccccc2-c2nn[nH]n2)cc1, which Potency [6] is on record?
A: inactive

Q: For CCOc1ccc(NC(=O)CC(C)O)cc1 (stereo not drawn), which Potency [6] is on record?
A: inactive

Q: Which Potency [6] does the source give for O=C1OCCN1/N=C/c1ccc([N+](=O)[O-])o1 here?
A: inactive

Q: For CCCCCC=CCC=CCCCCCCCC(=O)OCC, which Potency [6] is on record?
A: inactive

Q: Which Potency [6] does the source give for CN(C)CCCOc1nn(Cc2ccccc2)c2ccccc12 here?
A: inactive

Q: Which Potency [6] does the source give for CC(=O)Oc1ccc(C(=C2CCCCC2)c2ccc(OC(C)=O)cc2)cc1 here?
A: inactive

Q: With Cc1ccc(O)c2ncccc12 as the compound, how does the Potency [6] read?
A: inactive

Q: With COc1c2occc2c(OC)c2c(=O)cc(C)oc12 as the compound, how does the Potency [6] read?
A: 39.8 µM (active)

Q: OCc1ccccc1O was tested. Which Potency [6] did it give?
A: inactive

Q: O=C1[C@H]2CCCC[C@H]2C(=O)N1CCCCN1CCN(c2nsc3ccccc23)CC1 was tested. Which Potency [6] did it give?
A: inactive

Q: How did the Potency [6] turn out when CC(=O)OCC(=O)[C@@]1(OC(C)=O)[C@@H](C)C[C@H]2[C@@H]3C[C@H](F)C4=CC(=O)C=C[C@]4(C)[C@@]3(F)[C@@H](O)C[C@@]21C was run?
A: inactive

Q: How did the Potency [6] turn out when C[C@]12CCC(=O)C=C1CC[C@H]1[C@@H]3CC[C@](O)(C(=O)CO)[C@@]3(C)C[C@H](O)[C@@]12F was run?
A: inactive

Q: How did the Potency [6] turn out when Nc1ccc(C(=O)Nc2ccccc2N)cc1 was run?
A: inactive

Q: Which Potency [6] does the source give for CN(C)CCOc1ccccc1Cc1ccccc1 here?
A: inactive

Q: With COc1ccc(/C=C/C(=O)c2ccc(OC)cc2OC)cc1 as the compound, how does the Potency [6] read?
A: inactive

Q: For CN1CCC[C@@H]1c1cccnc1, which Potency [6] is on record?
A: inactive

Q: Which Potency [6] does the source give for CCCCc1nc(Cl)c(CO)n1Cc1ccc(-c2ccccc2-c2nn[nH]n2)cc1 here?
A: inactive

Q: With CO/N=C1\CN(c2nc3c(cc2F)c(=O)c(C(=O)O)cn3C2CC2)CC1CN (stereo not drawn) as the compound, how does the Potency [6] read?
A: inactive

Q: O=c1c(-c2ccccc2)c1-c1ccccc1 was tested. Which Potency [6] did it give?
A: inactive

Q: COc1cc2c(cc1OC)C(=O)C(CC1CCN(Cc3ccccc3)CC1)C2 (stereo not drawn) was tested. Which Potency [6] did it give?
A: inactive

Q: Which Potency [6] does the source give for CCN(CC)CCOC(=O)C(c1ccccc1)C1CCCCC1 (stereo not drawn) here?
A: inactive

Q: For CCCCCCCCCCCCCCCCOP(=O)([O-])OCC[N+](C)(C)C, which Potency [6] is on record?
A: inactive

Q: Which Potency [6] does the source give for NCCC(O)(P(=O)(O)O)P(=O)(O)O here?
A: inactive

Q: Cc1cccn2c(=O)c(-c3nnn[nH]3)cnc12 was tested. Which Potency [6] did it give?
A: inactive

Q: For CN(C(=O)CN(CCO)CC(=O)N(C)C(C)(C)Cc1ccccc1)C(C)(C)Cc1ccccc1, which Potency [6] is on record?
A: inactive

Q: Cc1cc(=O)n(-c2ccccc2)n1C was tested. Which outcome [7] did it give?
A: inactive

Q: CCCCCCc1ccc(O)cc1O was tested. Which outcome [7] did it give?
A: inactive
